Measurements reported in PubChem BioAssay (NCI).
About 83,000 compounds went through this panel and 20% of them were active in at least one assay; those are over-represented in the sample as a whole.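 Single-concentration screen, 48 h exposure, 96-well plates. Endpoint: percent growth. Below 10 = active.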 A number with no mark means an inactive call. The source made the active and inactive calls.

What was measured:
Assay in all cases: NCI-60 one-dose screen, 48 h (100 = growth as untreated, 0 = no growth, -100 = all killed)
Conditions in all cases: 10 µM unless noted
NCI-H23 lung = test system: NCI-H23 lung
NCI-H226 lung = test system: NCI-H226 lung
NCI-H322M lung = test system: NCI-H322M lung
HOP-62 NSCLC = test system: HOP-62 NSCLC
NCI-H460 lung = test system: NCI-H460 lung
HOP-92 NSCLC = test system: HOP-92 NSCLC
NCI-H522 lung = test system: NCI-H522 lung
A549/ATCC NSCLC = test system: A549/ATCC NSCLC
786-0 renal = test system: 786-0 renal
COLO 205 colon = test system: COLO 205 colon
DU-145 prostate = test system: DU-145 prostate
K-562 leukemia = test system: K-562 leukemia
MALME-3M melanoma = test system: MALME-3M melanoma
MDA-MB-231 breast = test system: MDA-MB-231 breast
RXF 393 renal = test system: RXF 393 renal
SF-268 CNS = test system: SF-268 CNS
SF-295 CNS = test system: SF-295 CNS
SF-539 CNS = test system: SF-539 CNS
UACC-257 melanoma = test system: UACC-257 melanoma
M14 melanoma = test system: M14 melanoma

Row | Compound | growth (NCI-H23 lung) | growth (NCI-H226 lung) | growth (NCI-H322M lung) | growth (HOP-62 NSCLC) | growth (NCI-H460 lung) | growth (HOP-92 NSCLC) | growth (NCI-H522 lung) | growth (A549/ATCC NSCLC) | growth (786-0 renal) | growth (COLO 205 colon) | growth (DU-145 prostate) | growth (K-562 leukemia) | growth (MALME-3M melanoma) | growth (MDA-MB-231 breast) | growth (RXF 393 renal) | growth (SF-268 CNS) | growth (SF-295 CNS) | growth (SF-539 CNS) | growth (UACC-257 melanoma) | growth (M14 melanoma)
1 | CC(C)=CCC[C@](C)(O)[C@H]1CC[C@]2(C)[C@@H]1CC[C@@H]1[C@@]3(C)C/C(=C/c4ccc(Br)cc4)C(=O)C(C)(C)[C@@H]3CC[C@]12C | 85.3% | 82.7% | 101% | 98.5% | 96.3% | 75.5% | 96.4% | 76.6% | 93.8% | 99.1% | 85.6% | 85.2% | 88.7% | 85.8% | 92.9% | 92.6% | 101% | 99.5% | 91.2% | 80.3%
2 | CCNCCCn1c2c(c3ccc([N+](=O)[O-])cc3c1=O)C(=O)c1cc(OC)cnc1-2 | -57.2% (active) | -44% (active) | 2.15% (active) | -66.6% (active) | -63% (active) | -11.5% (active) | -16.1% (active) | -81.8% (active) | -91.7% (active) | -30.9% (active) | 2.6% (active) | -3.04% (active) | -61.8% (active) | -32.6% (active) | -85.8% (active) | 1.69% (active) | -1.1% (active) | -48.2% (active) | -45.3% (active) | -37.1% (active)
3 | CC(=O)O[C@H]1CC[C@]2(C)[C@H]3CC=C4[C@@H]5[C@H](C)[C@@H](C)CC[C@]5(C(=O)NCCNCCNCCN)CC[C@@]4(C)[C@]3(C)CC[C@H]2C1(C)C | 94.6% | 90.5% | 87.6% | 86.2% | 76.8% | 55% | 87.2% | 73.8% | 84.5% | 72.5% | 89.8% | 12% | 59.3% | 78% | 82.7% | 84.1% | 101% | 84.4% | 98% | 88.1%
4 | Cc1cc(N2CCN(C)CC2)nc(N(CCNc2ccnc3cc(Cl)ccc23)Cc2ccco2)n1 | 57.5% | 92.9% | 51% | 26.8% | 24.3% | 49.2% | 53.7% | 41.4% | 32.6% | -5.82% (active) | 56.8% | 1.61% (active) | -57.7% (active) | 9.87% (active) | 40.4% | 52.8% | -15.3% (active) | -68.3% (active) | 5.22% (active) | -87.5% (active)
5 | CN(C)c1cccc2[nH]c(-c3[nH]ncc3Nc3ccnc(N)n3)nc12 | -45.1% (active) | -26.6% (active) | -13.6% (active) | -19.6% (active) | -32.7% (active) | -11.3% (active) | -24.6% (active) | -7.09% (active) | -58% (active) | -64% (active) | -5.08% (active) | 3.38% (active) | -79% (active) | -18.8% (active) | -86.3% (active) | -25.3% (active) | -41.5% (active) | -83.8% (active) | -65.8% (active) | -79.9% (active)
6 | Cc1csc(Nc2nc(-c3ccc(Cl)cc3)nc(C(Cl)(Cl)Cl)n2)n1 | 95.3% | 110% | -3.18% (active) | 76.4% | 56.6% | 83.3% | 92.8% | 34.6% | 89.5% | 52.6% | 12.6% | 87.2% | 99.9% | 79.9% | 87.1% | 90.5% | 60.8% | 87.2% | 98.7% | 95.9%
7 | COc1cc2c(cc1-c1c(C)noc1C)ncc1nc(C3CCCCC3)n([C@@H](C)COC(F)F)c12 | 56.8% | 55.5% | 41.9% | 28.6% | 53% | 27.7% | 26.2% | 33.2% | 42.8% | 9.21% (active) | 61% | 24.2% | 72.1% | 41% | 52.2% | 55.6% | 45.3% | 31.6% | 28.2% | 34.7%
8 | O=C1/C(=C\C(Cl)=C/c2ccc([N+](=O)[O-])cc2)SC(=S)N1CCc1ccc(O)cc1 | -57.9% (active) | -63.3% (active) | 2.21% (active) | 12.9% | 0.441% (active) | -3.03% (active) | 0.0131% (active) | 3.64% (active) | -46.4% (active) | -43.8% (active) | 5.69% (active) | 6.62% (active) | -64.5% (active) | 6.88% (active) | -72.5% (active) | 9.96% (active) | -31.4% (active) | -75.4% (active) | 4.06% (active) | -27.5% (active)
9 | C=C(C)[C@@H]1CC[C@]2(C(=O)O)CC[C@]3(C)[C@H](CC[C@@H]4[C@@]5(C)C/C(=C/c6ccc(OC)cc6)C(=O)C(C)(C)[C@@H]5CC[C@]43C)[C@@H]12 | 8.25% (active) | 25% | 30.4% | 23.8% | 1.81% (active) | 18.9% | 12.7% | 16.8% | 25.1% | 2.57% (active) | 34.4% | 15.6% | 42.2% | 32.4% | 43.9% | 38.8% | 11.9% | 22.1% | 31.1% | 25.3%
10 | Fc1ccc(NCc2nnc(-c3ccc(Cl)cc3)o2)cc1 | 70.1% | 71.8% | 82.5% | 84.6% | 83.7% | 67% | 56.5% | 66.1% | 87.8% | 90% | 95.5% | 53.8% | 93.8% | 55.6% | 84.8% | 77.9% | 77.9% | 90.6% | 68.4% | 77.9%
11 | Fc1ccc(Nc2ccc3c(OCCCN4CCOCC4)cccc3n2)cc1F | 79% | 64.6% | 73.3% | 89.6% | 55.7% | 63.9% | 83.8% | 75.4% | 74% | -7.44% (active) | 76.9% | 1.64% (active) | 70.3% | 29.8% | 80.5% | 71.3% | 78.3% | 52.2% | 94% | 69.2%
12 | O=C(/C(=C(\C(=O)c1ccccc1)c1ccccc1)c1ccccc1)c1ccccc1 | 42% | 63.9% | 76% | 80.3% | 25.1% | 37.8% | 43.3% | 28.9% | 69.9% | 53.2% | 80.1% | 14.1% | 77.2% | 66.7% | 69.5% | 56.2% | 54.7% | 82.1% | 68.8% | 66.3%
13 | C=C(C)[C@@H]1CC[C@]2(C)CC[C@]3(C)[C@H](CC[C@@H]4[C@@]5(C)CCCNC(C)(C)[C@@H]5CC[C@]43C)[C@@H]12 | 94.1% | 96.5% | 99.5% | 101% | 48.4% | 76.6% | 106% | 51.3% | 102% | 8.77% (active) | 75.6% | 4.15% (active) | 88.9% | 96.7% | 88.4% | 104% | 106% | 98.2% | 107% | 79.6%
14 | CCN(CC)c1ccc(/C=C/c2cc(C)c3ccccc3n2)cc1 | 64% | 61.1% | 101% | 46.7% | 43% | 82.2% | 31.3% | 53.9% | 94.6% | 24.7% | 94.2% | 25.3% | 59.4% | 42.4% | 13.2% | 82.5% | 41.5% | 48.4% | 60.5% | 38.2%
15 | CN1CCN(CC#CCn2c3c(c4ccccc42)C[C@]2(C)[C@H]4CC[C@@H]5[C@H]6[C@H]7OC(=O)[C@@]6(CCC7(C)C)CC[C@@]5(C)[C@]4(C)CC[C@H]2C3(C)C)CC1 | 92.7% | 91.6% | 106% | 95.2% | 98.6% | 67.4% | 102% | 58.6% | 107% | 108% | 35.4% | 12.7% | 113% | 42.7% | 67.1% | 92.9% | 104% | 89.1% | 109% | 80.9%
